Source: PubChem BioAssay (Tox21)
Several values for one entry are separate records, joined by “and”; a condition that tells them apart may be missing. Identical values can stand only once. Values without a mark were called inactive. Activity calls are given as the source filed them. Calls follow the shape of the full dose curve.

What follows are compounds tested against Acetylcholinesterase (Homo sapiens) (UniProt P22303) (assay: Acetylcholinesterase (AChE) small molecule antagonists: enzyme-based qHTS assay with human liver microsomes (AID 1347399; also: nearly all actives have a fitted effect of over 60% in size)). Settings: Potency: qHTS inhibition; series mostly up to 115 µM; activity change, negative = inhibition: at the top concentration.
In short: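 Recombinant human AChE (50 mU/mL in the enzyme mix) and human liver microsomes (0.25 mg/mL final) were preincubated with compound and NADPH (0.25 mg/mL final) for 30 min at 37 C. Acetylthiocholine/DTNB was then added; thiocholine was read colorimetrically after 10 min at room temperature.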
% is scaled to controls: 0 for no effect and ±100 for the full control effect; potency is read from the fitted curve at half-maximal effect.

Acetylcholinesterase (Homo sapiens), sequence (P22303 whole entry, looked up): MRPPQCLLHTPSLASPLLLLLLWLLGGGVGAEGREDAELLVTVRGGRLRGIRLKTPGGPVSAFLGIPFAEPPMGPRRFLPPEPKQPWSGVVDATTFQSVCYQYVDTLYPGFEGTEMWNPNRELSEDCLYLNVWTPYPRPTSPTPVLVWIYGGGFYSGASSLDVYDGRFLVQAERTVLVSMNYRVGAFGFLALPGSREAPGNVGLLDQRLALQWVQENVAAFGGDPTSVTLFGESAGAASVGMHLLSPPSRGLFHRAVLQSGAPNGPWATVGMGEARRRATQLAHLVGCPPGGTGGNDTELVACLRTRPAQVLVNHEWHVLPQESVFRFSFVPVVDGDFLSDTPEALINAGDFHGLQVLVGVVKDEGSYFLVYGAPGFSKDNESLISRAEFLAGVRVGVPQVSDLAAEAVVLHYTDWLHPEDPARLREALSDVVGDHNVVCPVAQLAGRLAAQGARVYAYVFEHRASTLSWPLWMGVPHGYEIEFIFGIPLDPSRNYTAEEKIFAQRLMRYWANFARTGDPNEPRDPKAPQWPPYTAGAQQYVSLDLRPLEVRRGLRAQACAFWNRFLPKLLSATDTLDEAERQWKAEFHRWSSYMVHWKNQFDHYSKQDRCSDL

Structure (SMILES) | activity change, negative = inhibition | Potency
C[C@]12CC[C@H]3[C@@H](CCC4=CC(=O)CC[C@@H]43)[C@@H]1CC[C@@H]2OC(=O)CCC1CCCCC1 | 0.77% [at 53 µM] | 
CCCCNP(N)(N)=S | -1.83% | 
c1cc2ccc3cccc4ccc(c1)c2c34 | 3.01% | 
C=CC(C)=O | -0.811% | 
Clc1cc(C(Cl)(Cl)Cl)cnc1Cl | 0.539% | 
C/C=C/C=O | -0.678% | 
CC1(C)[C@H](C=C(Cl)Cl)[C@@H]1C(=O)O[C@@H](C#N)c1cccc(Oc2ccccc2)c1 | 1.45% | 
Cc1c(F)c(F)c(COC(=O)C2C(/C=C(\Cl)C(F)(F)F)C2(C)C)c(F)c1F (stereo not given) | 0.121% | 
Nc1nc(N)nc(N)n1 | 0.577% | 
CCOS(C)(=O)=O | 2.56% | 
O=C(CBr)OCc1ccccc1 | 0.617% | 
O=S(=O)(O)C(F)(F)C(F)(F)C(F)(F)C(F)(F)F | 4.04% | 
Cc1ccc(N)cc1C | 0% | 
CC[C@H]1C[C@H]2[C@@H]3CCC4=CC(=O)CC[C@@H]4[C@H]3CC[C@]2(C)[C@H]1O | -0.767% [at 53 µM] | 
O=Cc1ccc2c(c1)OCO2 | -1.84% | 
COC(=O)C(Br)CBr (stereo not given) | 0.54% | 
C=COC(C)=O | -2.91% | 
CC1C(=O)C[C@]2(C(C)C)C[C@H]12 (stereo not given in full) | -0.156% | 
Brc1ccccc1 | -1.11% | 
CO/N=C(/C(=O)OC)c1ccccc1COc1ccccc1C | 1.14% | 
CC(C)(Cl)[N+](=O)[O-] | -0.171% | 
CC(C)O.CC(C)O.OCCN(CCO)CCO.OCCN(CCO)CCO.[Ti] | 0.131% | 
CCOP(=S)(OCC)Oc1nc(Cl)c(Cl)cc1Cl |  | 56.6 nM (active) and 894 nM (active)
ClP(Cl)(Cl)(Cl)Cl | -0.651% | 
CC(=O)NC1CCSC1=O (stereo not given) | -1.47% [at 53 µM] | 
